GALK inhibitor = inhibitors of human galactokinase (GALK). recombinant GALK, Kinase-Glo ATP luminescence, 1 h. Potency, µM (titrated, usually from 57.5 µM), without a hit: top-dose activity, negative = inhibition, most hits filed as inhibitors. 44,000 tested, under 10 active;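 also: plate controls were full GALK reaction for no effect and reaction lacking GALK for full effect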
Target sequence (P51570 whole entry, looked up): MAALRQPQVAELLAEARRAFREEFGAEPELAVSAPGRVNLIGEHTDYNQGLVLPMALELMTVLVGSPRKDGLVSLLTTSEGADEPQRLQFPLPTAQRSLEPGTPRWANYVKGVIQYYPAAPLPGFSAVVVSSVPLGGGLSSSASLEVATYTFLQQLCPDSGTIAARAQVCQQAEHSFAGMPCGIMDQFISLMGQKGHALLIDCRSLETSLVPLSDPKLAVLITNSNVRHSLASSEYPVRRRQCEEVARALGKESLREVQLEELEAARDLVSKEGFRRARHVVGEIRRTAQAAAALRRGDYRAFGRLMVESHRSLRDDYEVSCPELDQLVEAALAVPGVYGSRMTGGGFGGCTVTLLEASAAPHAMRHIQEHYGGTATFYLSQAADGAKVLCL
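Compounds were pinned into ATP buffer, then GALK-galactose mix was added (final 5 nM enzyme, 35 uM ATP, 100 uM galactose, pH 8.0). After 1 h at room temperature, Kinase-Glo Plus was added and luminescence read.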
PTAP-TSG101 blk = TSG101-PTAP interaction inhibition, HIV-1 budding | Fluorescence polarization, FITC-PTAP peptide/Tsg101, 20 min | Potency, µM (doses to about 115 µM), most hits filed as inhibitors | 44,000 tested, under 10 active | AID 1347069; also: potency is read from the fitted curve at half-maximal effect; 0% is about no effect
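qHTS FP binding, 20 min r.t.: 10 uM Tsg101 domain + 50 nM FITC-PTAP peptide, pH 7.5 HEPES buffer with TCEP and EDTA.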
HTT prom inh = inhibitors of huntingtin promoter activity; HEK293 HTT promoter firefly luciferase reporter, 24 h; Potency, µM (titrated, usually from 57.5 µM), without a hit: at the top dose activity change, negative = inhibition, usual class: inhibitors; 48,000 tested, 0.93% active; also: potency is read from the fitted curve at half-maximal effect; nearly all actives have a fitted effect of over 50% in size
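HEK293 Fluc reporter, 2,500 cells/well, 24 h pre-culture; cpds up to 57.5 uM final, 24 h 37 degrees C; Dual-Glo, 10 min RT; normalized vehicle = 0%, zero RLU = -100%.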
SKOV3 invasion = ovarian cancer metastasis inhibition, 3D TME model. Potency, µM (doses to about 45.8 µM), for the others: top-dose activity change, negative = inhibition, most hits filed as inhibitors. 46,000 tested, 0.1% active. SKOV3ip1-GFP adhesion/invasion on 3D omental model, fluorescence;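 also: potency is read from the fitted curve at half-maximal effect; plate controls were DMSO wells for no effect and tomatine positive control wells for full effect; nearly all actives have a fitted effect of over 65% in size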
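Adhesion/invasion was scored as fixed GFP-labeled SKOV3ip1 cell counts (488/509 nm), normalized to DMSO and tomatine controls. Cancer cells in serum-free medium, with four compound doses (0.36-46 umol/L), sat 2 hr at RT then 16 hr at 37 C on a 48 hr fibroblast/mesothelial/ECM culture.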
HTT-AS promoter = activates huntingtin-antisense promoter activity. HEK293 HTT-AS promoter firefly luciferase reporter, 24 h; response scale: percent change from vehicle, -100% = no light. 48,000 tested, 0.24% active. Potency, µM (series often up to 57.5 µM), without a hit: top-dose activity change, positive = activation, usual class: activators; also: potency is read from the fitted curve at half-maximal effect; nearly all actives have a fitted effect of over 55% in size
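HEK293 cells carrying firefly luciferase reporters were seeded at 2,500 per well in Opti-MEM and cultured for 24 h. They were then treated with compounds at up to 57.5 uM final for 24 h at 37 degrees C before Dual-Glo luminescence readout.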
NTMT1 inhibitor = inhibitors of human N-terminal methyltransferase NTMT1; Q9BV86; NTMT1 MTase-Glo SAH luminescence, purified enzyme; Potency, µM (top dose mostly 114 µM), inactives show at the top dose activity change, negative = inhibition, usual class: inhibitors; 59,000 tested, 2.5% active; AID 1645870;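 also: potency is read from the fitted curve at half-maximal effect; plate controls were DMSO vehicle for no effect and no enzyme for full effect; nearly all actives have a fitted effect of over 65% in size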
Target sequence (Q9BV86 whole entry, looked up): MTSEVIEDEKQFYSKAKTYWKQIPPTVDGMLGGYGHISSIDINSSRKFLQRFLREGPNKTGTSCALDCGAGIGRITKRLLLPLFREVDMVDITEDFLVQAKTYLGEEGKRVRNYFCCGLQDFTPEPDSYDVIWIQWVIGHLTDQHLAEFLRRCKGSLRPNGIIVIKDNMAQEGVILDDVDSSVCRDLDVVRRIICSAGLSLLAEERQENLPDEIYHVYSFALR
* hit, by the source's call; ! = not active in a repeat; [ ] = dose if it differs, or a comment. The list is not random: actives were taken first. Their share in the collection is about 2.5%. Calls follow the shape of the dose curve; as a rule, active = well fitted curve in the direction sought with a large enough effect; inconclusive = small, poorly fitted or top-dose-only effect, or another doubt; inactive = no such curve, though single readings can be large; an effect the other way counts as inactive or inconclusive.

For COc1ccc(NC(=O)CC2Nc3cccc4cccc(c34)NC2=O)cc1 (configuration not stated) the results were GALK inhibitor 0%, PTAP-TSG101 blk inactive, HTT prom inh -19%, SKOV3 invasion inactive, HTT-AS promoter -23% and NTMT1 inhibitor 79µM*.
`CC(=O)c1cccc(NC(=O)c2noc3c2CSc2ccccc2-3)c1` gave GALK inhibitor 2%, PTAP-TSG101 blk inactive, HTT prom inh 52%, SKOV3 invasion 14%, HTT-AS promoter 1.4µM* and NTMT1 inhibitor 3%.
For Cc1ccc(NC(=O)C(=O)NCc2ccco2)cc1 the results were GALK inhibitor -2%, PTAP-TSG101 blk inactive, HTT prom inh 48%, SKOV3 invasion -2%, HTT-AS promoter 5µM* and NTMT1 inhibitor 1%.
COC1(c2sc3c(N4CCOCC4)nc(-c4cnc(N)nc4)nc3c2C)COC1 was read as NTMT1 inhibitor -4%.
Cc1ccc(CN2CCCn3nc(C(=O)NCc4cc(C)ccc4C)cc3C2=O)cc1 was read as GALK inhibitor -3%, PTAP-TSG101 blk inactive, HTT prom inh 28µM*, SKOV3 invasion -3%, HTT-AS promoter -21% and NTMT1 inhibitor 13%.
`CCCC(=O)c1cc(O)c(O)cc1O` gave HTT prom inh inconclusive, HTT-AS promoter -36%[116 µM] and NTMT1 inhibitor 40µM*.
For COc1ccc(Br)cc1CC1C(=O)Nc2ccccc21 (configuration not stated) the results were GALK inhibitor 6%, PTAP-TSG101 blk inactive, HTT prom inh 13µM*, SKOV3 invasion -20%, HTT-AS promoter -51% and NTMT1 inhibitor 25µM*.
`CC(C)c1ccccc1-c1ncc(F)c(NC(C)(C)c2ccc(-c3cccnc3)cc2)n1` gave NTMT1 inhibitor 1%[57.5 µM].
For CC(C)CCOc1ccc(C2N=C(N)Nc3nc4ccccc4n32)cc1 (configuration not stated) the results were GALK inhibitor -1%, PTAP-TSG101 blk inactive, HTT prom inh -20%, SKOV3 invasion 13µM*, HTT-AS promoter -24% and NTMT1 inhibitor -5%.
`COC(=O)CCSCc1ccc(-c2onc(C)c2NC(=O)OC(C)c2ccccc2Cl)cc1` (configuration not stated) gave NTMT1 inhibitor 3%[57.5 µM].
CCOC(=O)C1CCN(S(=O)(=O)c2cc(-c3cc(C)no3)ccc2C)CC1 was read as GALK inhibitor 0%, PTAP-TSG101 blk inactive, HTT prom inh -28%, SKOV3 invasion -10%, HTT-AS promoter -21% and NTMT1 inhibitor -1%.
For O=C1c2ccccc2-[n+]2ccc3c([nH]c4ccccc43)c21 the results were HTT prom inh inconclusive, SKOV3 invasion 2.3µM*, HTT-AS promoter -93% and NTMT1 inhibitor 45µM*.
`CNc1nnc(-c2cccc3ccccc23)o1` gave NTMT1 inhibitor -1%.
For CC(=O)Nc1sc2c(c1-c1ccc3nc[nH]c3c1)CCNC2 the results were NTMT1 inhibitor 50µM*.
CN1C(=O)CC[C@H]1c1cccnc1 was read as HTT prom inh 6%, HTT-AS promoter -2% and NTMT1 inhibitor -15%[57.5 µM].
For COc1cc2ccccc2cc1C(=O)Nc1cccc(-c2nc3cc(C)c(C)cc3o2)c1 the results were GALK inhibitor 0%, PTAP-TSG101 blk inactive, HTT prom inh 7.1µM*, SKOV3 invasion -6%, HTT-AS promoter -74% and NTMT1 inhibitor inconclusive.
Cc1ccc(CNC(=O)Nc2cc(C(=O)NCc3ccc(C(C)C)cc3)ccc2N2CCCC2)cc1 was read as GALK inhibitor -1%, PTAP-TSG101 blk inactive, HTT prom inh inconclusive, SKOV3 invasion -1%, HTT-AS promoter -13% and NTMT1 inhibitor 0%.
For Cc1ccc(Cl)cc1-n1ncc2c(Nc3cccc(C)c3C)ncnc21 the results were GALK inhibitor 3%, PTAP-TSG101 blk inactive, HTT prom inh inconclusive, SKOV3 invasion 14%, HTT-AS promoter -18% and NTMT1 inhibitor 5.6µM*.
For COc1ccc(CN(C(=O)c2cc3ccccc3oc2=O)C2CCS(=O)(=O)C2)cc1OC (configuration not stated) the results were GALK inhibitor 1%, PTAP-TSG101 blk inactive, HTT prom inh 48%, SKOV3 invasion 2%, HTT-AS promoter 11µM* and NTMT1 inhibitor -14%.
COc1cc(O)c2c(c1)/C=C/C[C@H](O)[C@H](O)C(=O)/C=C\C[C@H](C)OC2=O was read as NTMT1 inhibitor 25µM*.
Screening Cc1ccc(NC(=O)c2oc3c(c2C)-c2[nH]ncc2CC3)c(Cl)c1 returned GALK inhibitor 4%, PTAP-TSG101 blk inactive, HTT prom inh 74%, SKOV3 invasion -7%, HTT-AS promoter 2.2µM* and NTMT1 inhibitor inconclusive.
For Cc1ccc(S(=O)(=O)Nc2cc(Cl)cc(C(=O)Nc3nc(-c4ccccc4)cs3)c2)cc1 the results were NTMT1 inhibitor 13%.
`Cc1cc(Nc2cc(N)ncn2)c(=O)n2c1C(=O)NC21CCCCC1` gave NTMT1 inhibitor 8%[57.5 µM].
For Cc1ccc(-c2nc3scc(CCNS(=O)(=O)c4ccc(Oc5ccccc5)cc4)n3n2)cc1 the results were GALK inhibitor 1%, PTAP-TSG101 blk inactive, HTT prom inh 20µM*, SKOV3 invasion -15%, HTT-AS promoter -84% and NTMT1 inhibitor 12%.
Screening COC(=O)c1c(NC(=O)CCCOc2ccc(C)cc2)sc2c1C(C(=O)OC)CC2 (configuration not stated) returned GALK inhibitor -23%, PTAP-TSG101 blk inactive, HTT prom inh -11%, SKOV3 invasion -4%, HTT-AS promoter -14% and NTMT1 inhibitor 18µM*.
`COc1cc(C(=O)N2CCC(N3CCN(C)CC3)CC2)ccc1Nc1ncc2c(n1)N(C)c1ccccc1C(=O)N2C` gave HTT prom inh 13%, SKOV3 invasion 11%, HTT-AS promoter -7% and NTMT1 inhibitor -14%.
CN(C(=O)Nc1ccc2ccccc2c1)c1nnc(-c2ccncc2)s1 was read as NTMT1 inhibitor 8%.
`CCOc1ccc(C2C(C(=O)Nc3ccccc3)=C(C)Nc3nc(SCc4cccc(OC)c4)nn32)cc1` (configuration not stated) gave GALK inhibitor 2%, PTAP-TSG101 blk inactive, HTT prom inh 6%, SKOV3 invasion -17%, HTT-AS promoter 4% and NTMT1 inhibitor 7%.

Bioassay records: PubChem BioAssay, National Center for Advancing Translational Sciences (NCATS)
